Only some compounds are listed: those with a hit (about 0.8% of all), similar ones and a draw of the others.
TRHR PAM – TRH receptor (human) allosteric enhancement | hit rate 0.66% among 360,000 | enhancement, % at 2 µM | P34981 | AID 493056 | TRHR cells, fluo-8 calcium fluorescence, EC20 TRH enhancement; in the data active = enhancement above about 30%; note: 0% is about no effect
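Enhancer read-out: after compound pinning and an initial kinetic agonist-mode read, an EC20 of TRH (10 nM final) was injected and fluo-8 calcium signal (Ex 480/Em 530) followed at 1 s/cycle for 100 cycles in TRHR-expressing cells.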
GRP78 ERSR act – ER stress response induction in glioma | U87-MG GRP78 promoter luciferase reporter, 16 h | Potency, µM, for inactives: at the highest dose activation, hits mostly activators | hit rate 0.02% among 420,000 | AID 602332; active = well fitted activation curve with a large enough effect; inconclusive = small, poorly fitted or top-dose-only effect; inactive = no such curve, though single readings can be large or run the other way; note: potency is the fitted concentration of half-maximal effect; series mostly up to about 76 µM; % of control where 0% means no effect; nearly all actives have a fitted effect of over 35% in size
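Stably transfected U87-MG human glioma cells carrying a GRP78-based luminescent sensor were seeded at 1000 cells/well, pin-dosed with compounds and incubated 16 h. Luciferase reagent was then added, and end-point luminescence was read after 10 min at room temperature.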
TRPML1 ag – activates the human TRPML1 channel; TRPML1-expressing cells, Ca2+ dye fluorescence, FDSS; Q9GZU1; activation, % (no concentration beside the values); hit rate 0.12% among 410,000; in the data active = activation above about 50%; inconclusive = mostly about 30% to 49%; note: 0% is about no effect
Target sequence (Q9GZU1 whole entry, looked up): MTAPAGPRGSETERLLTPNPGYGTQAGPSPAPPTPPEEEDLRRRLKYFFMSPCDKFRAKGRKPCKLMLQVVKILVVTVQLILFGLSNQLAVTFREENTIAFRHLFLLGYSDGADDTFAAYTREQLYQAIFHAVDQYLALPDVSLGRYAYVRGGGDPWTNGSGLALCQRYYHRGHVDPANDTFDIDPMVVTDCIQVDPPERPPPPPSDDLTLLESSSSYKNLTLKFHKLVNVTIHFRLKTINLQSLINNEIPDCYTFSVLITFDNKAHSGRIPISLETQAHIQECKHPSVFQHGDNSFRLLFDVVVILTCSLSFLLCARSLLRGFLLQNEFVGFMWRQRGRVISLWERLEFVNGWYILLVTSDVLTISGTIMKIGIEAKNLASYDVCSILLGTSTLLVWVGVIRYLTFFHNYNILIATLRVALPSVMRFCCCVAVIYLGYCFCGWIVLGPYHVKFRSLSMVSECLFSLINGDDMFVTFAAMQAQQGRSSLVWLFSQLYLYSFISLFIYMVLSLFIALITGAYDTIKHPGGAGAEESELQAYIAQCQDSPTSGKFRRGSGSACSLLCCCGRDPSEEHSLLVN
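Tetracycline-induced TRPML1-DL cells are seeded and incubated overnight before loading with a no-wash Ca2+ dye and quencher. Agonist activity is taken from the 110 s fluorescence read following compound pin-transfer on an FDSS, before EC80 54-4 challenge.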
TRHR agonist – agonists of human TRH receptor; activation, % at 2 µM; AID 493084; TRHR cells, calcium flux fluo-8, FDSS agonist mode; hit rate 0.18% among 360,000; P34981; in the data active = activation above about 30%; note: 0% is about no effect
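Steps: seed TRHR cells overnight; add fluo-8 no-wash Ca dye, RT 30 min–1.5 h; record 10 s baseline; pin-transfer compounds; monitor fluorescence 1 cycle/s for the agonist window. Calcium increases flag candidate agonists.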
TRPML1 inh – human mucolipin-1 channel inhibition; Q9GZU1; TRPML1-inducible cells, Ca2+ dye fluorescence, FDSS; stronger effect = lower value; inhibition of EC80 agonist-evoked calcium signal; activity change, negative = inhibition, % (no concentration beside the values); hit rate 0.02% among 390,000; in the data active = activity change below about -50%; inconclusive = between about -30% and that limit;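 note: stimulus is agonist 54-4 at its EC80 concentration; % is set by controls: 0 for no effect and ±100 for the full control effect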
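Calcium fluorescence in TRPML1-DL cells induced overnight with Tet: a 110 s read after compound pin addition, then a 110 s antagonist read after challenge with 54-4 at 4 uM final (EC80).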
* hit, by the source's call; ? = inconclusive; · = no result given.

SMILES	TRHR PAM	GRP78 ERSR act	TRPML1 ag	TRHR agonist	TRPML1 inh
O=c1oc2ccc3ccccc3c2cc1-c1nnc(Nc2ccccc2)s1	-1	-1%	1	3	-14
C=CCNC(=S)NNC(=O)c1ccccc1	39*	0%	2	0	16
O=C(CSCc1ccc(Cl)cc1)Nc1cccc(C(=O)O)c1	38*	-5%	0	1	-6
Cc1ccc(OCCn2nc3ccccc3n2)c(C)c1	39*	-1%	6	1	64
COc1ccc(-n2c(CCNC(=O)c3ccc(-c4cccc(F)c4)cc3)nnc2SC)cc1	·	-3%	·	·	·
O=C(CSc1ncccn1)NCC1Cc2cccc(-c3ncccn3)c2O1 (configuration not stated)	·	-2%	·	·	·
Cc1cc2nc(N3CCCN(Cc4cccn4-c4ncccn4)CC3)nc(C)c2cc1C	·	-3%	·	·	·
COc1ccc(-c2noc(CN(C)C3CCOCC3)n2)cc1	32*	3%	0	0	5
CC(C)(C)c1ccc(C(=O)NCCC(=O)N2CCN(c3ncccn3)CC2)cc1	1	5%	69*	-1	-14
Cc1noc(C)c1C(=O)N1CCC2(CCCN(C(c3ccccc3)c3ccccc3)C2)CC1	·	28µM*	·	·	·
Cc1cccc(C(=O)NCC2Cc3cc(F)cc(-c4cnccn4)c3O2)n1 (configuration not stated)	·	1%	·	·	·
[NH-]CCC([O-])=NC(Cc1cnc[nH]1)C(=O)[O-].[Zn+2] (configuration not stated)	·	-3%	·	·	·
COCCN1C(=O)/C(=C/c2ccc(N3CCCC3)cc2)SC1=S	-5	-1%	60*	44*	-11
COCC(=O)Nc1cc(C(=O)N2CCN(c3ccc(Cl)cn3)CC2)c2c(c1)nc(C1CCC1)n2C	·	-3%	·	·	·
CCOC(=O)N1CCN(C(=O)c2oc3ccc(S(=O)(=O)N4CCOCC4)cc3c2C)CC1	34*	5%	-1	-1	-8
CN(C)/C=C1\C=C2C(=O)c3ccccc3N2C1=O	31*	-7%	57*	249*	?
Cc1c(C(=O)N2CCOc3ccc(Cl)cc3C2)sc2ncnc(NCCc3ccccn3)c12	·	-3%	·	·	·
COc1ccc2c(c1)-c1nc(-n3ncc(C(=O)NC[C@@H]4CCCN5CCCC[C@H]45)c3C)ncc1CC2	·	-2%	·	·	·
CSc1ncc(CN2CCN(CC=C(C)C)C(CCO)C2)cn1 (configuration not stated)	1	-5%	-1	1	0
COc1ccc(Cl)cc1NC(=S)N1CCCCCC1	40*	2%	0	0	0
Cc1ccc(O)c(N=CC2=C(O)c3ccccc3C2=O)c1	-5	32µM*	1	1	2
CC1CCCCN1Cc1c(O)ccc2c(=O)c(-c3nc4ccccc4s3)coc12 (configuration not stated)	32*	-5%	·	0	·
CC1OC(OC2C(OC3C(O[C@H]4CC[C@]5(C)C6C=C[C@]78OC[C@@]9(CC[C@@H](C)[C@H](C)C97)[C@H](O)C[C@@]8(C)[C@]6(C)CC[C@H]5C4(C)C)OC(C)C(O)C3O)OC(CO)C(O)C2O)C(O)C(O)C1O (some centres not stated)	-17	·	·	59*	·
CCOC(=O)/C(=C\C=C1/Sc2ccccc2N1CC)C(C)=O	13	-1%	89*	71*	-7
C=C[C@]1(C)C[C@@H](OC(=O)CO)[C@]2(C)C(C)CC[C@]3(CCC(=O)[C@H]32)[C@@H](C)[C@@H]1O (some centres not stated)	·	-2%	·	·	·
SMILES	TRHR PAM	GRP78 ERSR act	TRPML1 ag	TRHR agonist	TRPML1 inh
Cc1cc(NC(=O)CN2C(=O)c3ccccc3S2(=O)=O)no1	30*	4%	-1	0	5
CN(C)CCCNc1ncnc2c1cnn2-c1ccccc1	-5	-2%	-1	1	2
CN(C)c1ccc(C=C2C(=O)c3ccccc3C2=O)cc1	·	-2%	51*	·	·
O=C(c1cc(-c2ccncc2)nc2ccc(Cl)cc12)N1CCN(Cc2ccc3c(c2)OCO3)CC1	4	-1%	3	1	20
COc1ccc(-c2cc3ccc(O)c(CN4CCCC(C)C4)c3oc2=O)cc1OC (configuration not stated)	4	-3%	1	32*	2
O=C(OCn1nnc2ccccc2c1=O)c1ccc(O)cc1	2	5%	1	0	-9
Cc1nnsc1C(=O)NCC1Cc2cccc(-c3ncccn3)c2O1 (configuration not stated)	·	-3%	·	·	·
COc1cc(/C=C2\SC(=Nc3ccc(Cl)c(C(=O)O)c3)NC2=O)c(Br)c(Br)c1O	93*	-2%	67*	212*	-4
Cc1cc(OCCOCCNC(C)C)cc(C)c1Cl	5	-5%	0	3	5
NS(=O)(=O)c1ccc(CCNC(=O)c2cc(=O)[nH]c3ccccc23)cc1	6	-2%	1	-1	11
COc1cc(/C=C2\SC(=S)N(NS(=O)(=O)c3ccccc3)C2=O)ccc1O	-7	-5%	9	14	-16
CNC(=O)c1ccccc1NC(=O)C1CC(=O)N(C(C)C)C1 (configuration not stated)	37*	-1%	1	1	12
CN(Cc1ccon1)C(=O)c1cnn(-c2ncc3c(n2)-c2ccccc2CCC3)c1C1CC1	·	3%	·	·	·
CS(=O)(=O)c1ccc(-c2cccc3c2OC(CNC(=O)c2ccnc(Cl)c2)C3)cc1 (configuration not stated)	·	-6%	·	·	·
COc1cc(=O)n2c(c1C(=O)N(C)Cc1nccs1)CCN(Cc1cc3ccccc3s1)CC2	·	-1%	·	·	·
CCN(CC)c1ccc2cc(-c3nc4ccccc4[nH]3)c(=O)oc2c1	-23	-5%	97*	207*	?
CCC(C)NS(=O)(=O)c1ccc(NC(=O)C(Sc2ccccc2)c2ccccc2)cc1 (configuration not stated)	-1	-2%	1	1	11
C/C(=C(\CCO)SSCC1CCCO1)N(C=O)Cc1cnc(C)nc1N (configuration not stated)	·	-5%	·	·	·
CCN1C(=O)CC(CC(=O)N2CCCCC2c2nccs2)(c2ccccc2C)C1=O (configuration not stated)	·	-2%	·	·	·
NC(=O)c1ccc(/C=N/O)nc1	38*	-2%	1	0	-7
Cc1cnc(C)c(-c2cc(F)cc3c2OC(CNC(=O)Cc2ccccc2C)C3)n1 (configuration not stated)	·	-5%	·	·	·
O=C(NCCS(=O)(=O)N1CCCCCC1)c1ccc(F)cc1	30*	-7%	0	0	20
